# Assay results as given in ChEMBL document CHEMBL3988442, “University of Dundee, Small-Polar-MMV Screening Library” (2021).
# In all, about 48,000 compounds went through this assay and about 13,000 (27%) showed an effect of 50% or more. The list shows a part of the results.
# System: Wolbachia pipientis
# Experiment: Anti-Wolbachia Cell-Based Screen
# Type: functional
# Design: scale not given: in the data most compounds retested in dose-response had high values
# Details: 5 µM
row,Compound,Percent Effect
1,Cc1cc(CN2CCC(C3CCN(CCc4ccccc4)C3)CC2)[nH]n1 (stereo not drawn),-6.326%
2,COc1cccc([C@H]2CN(C(=O)c3nnc4n3CCCC4)C[C@@H]2N)c1,-27.9%
3,COc1cc2c(cc1-c1nc3c(cnn3C(C)C)[nH]1)OCO2,0.2831%
4,O=C(O)C(F)(F)F.O=C(c1c[nH]cn1)N1CCOCC2(C1)CN(c1ccccc1)C(=O)CO2 (stereo not drawn),97.27%
5,CCc1oc(C(=O)N(C)Cc2ccncc2)cc1CN(CC)CC,110.2%
6,Cc1nccn1-c1cccc(C2CCCN(C(=O)c3cc[nH]n3)C2)n1 (stereo not drawn),5.97%
7,CC(=O)Nc1nc(CN2CCOC(Cn3cc(C)cn3)C2)cs1 (stereo not drawn),2.495%
8,CC(NC(=O)C(C)(C)C#N)c1ccc(OCC2CC2)c(F)c1 (stereo not drawn),5.136%
9,Cc1oc(CNC(=O)Cc2ccccc2Cl)cc1C(=O)O,-14.11%
10,CC(C)(C)c1ncc(C(=O)NC(C(N)=O)c2ccccc2)s1 (stereo not drawn),80.78%
11,CSc1ncccc1C(=O)N1CCC(c2nc3c(C)cccc3[nH]2)CC1,-2.536%
12,CC(C)[C@@H]1CN(Cc2cnc(C3CCCCC3)nc2)C[C@H]1C(=O)O,-8.433%
13,O=C(O)C(F)(F)F.O=C(c1ccsc1)N1CCO[C@@H]2CN(Cc3cccs3)C[C@@H]2C1,14.76%
14,COc1cccc(CNCc2cccnc2)c1,125.9%
15,O=C(NC1CCc2ccccc2C1)N1CCN(C(=O)C2CCC2)CC1 (stereo not drawn),-14.39%
16,CN1CCCN(c2nccc(-c3c[nH]nc3-c3ccncc3)n2)CC1,94.49%
17,CCSc1cc(C(=O)N(Cc2cnn(C)c2)C(C)C)ccn1,-10.41%
18,CSc1[nH]nc(NC(=O)c2ccncc2)c1C#N,113.4%
19,COc1ccc(CCC(=O)N2CCNCC2C(=O)N2CCOCC2)cc1 (stereo not drawn),109%
20,Cc1nc(CN2CCN(C(=O)c3sccc3C3CC3)CC2)cs1,-3.645%
21,CNS(=O)(=O)c1ccc(CNC(=O)c2cc(-c3ccccn3)no2)cc1,-10.88%
22,Cc1ccc(OCC2CCCN(c3cc(C(N)=O)ccn3)C2)cc1 (stereo not drawn),0.1163%
23,Cc1nn(C)c(C)c1C(=O)N1CCN(C(=O)CCC2CCCCC2)CC1,-21.72%

row,Compound,Percent Effect
1,CCCc1noc(CCC(=O)NC(C)c2nnc3n2CCCCC3)n1 (stereo not drawn),-7.808%
2,COCCN(Cc1ccccn1)C(=O)CC1OCCc2ccsc21 (stereo not drawn),1.398%
3,O=C(c1cnccn1)N1C[C@@H](c2ccccc2)[C@@]2(CCNC2=O)C1,-14.79%
4,CCc1ccc(CN(CCN(C)C)Cc2ccc(C)s2)nc1,19.31%
5,c1cnn(CC2CCN(c3nc(C4CC4)nc4c3CCNCC4)CC2)c1,9.099%
6,CCn1cc(CN(C)S(=O)(=O)c2cnn(CC)c2C)c(C)n1,-1.191%
7,O=C(O)C(F)(F)F.c1ccc(N2CCC3(CCCN(c4ncccn4)C3)C2)nc1 (stereo not drawn),93.44%
8,O=C(CN1CC(n2cccn2)C1)NCCc1c[nH]c2ccccc12,-3.25%
9,CCc1nccn1CCC(=O)N1CC[C@@H](c2sccc2C)[C@H](O)C1,-1.934%
10,NC(=O)CC1CCN(C(=O)NCC2(c3ccccc3F)CC2)CC1,3.443%
11,Cc1nccc([C@H]2C[C@@H]3CCN(S(C)(=O)=O)C[C@H]3O2)n1,116.1%
12,Cc1ncc2c(n1)CN(c1ncnc3[nH]ccc13)CC2,103%
13,CS(=O)(=O)NC[C@H]1Cn2c(-c3ccc(F)cc3)cnc2CO1,-20.98%
14,Cc1cc(C)c2nc(CN3CCC(CN)CC3)cc(O)c2c1,-3.326%
15,CCNC(=O)C1CCN(Cc2csc(-c3ccc(C)o3)n2)CC1,8.641%
16,CC(C)CCN1CC[C@H](c2nnc(Cc3c[nH]c4ccccc34)o2)C1,-3.447%
17,CCc1ccc(OCCN(C)C(=O)c2ccncc2Cl)cc1,-12.28%
18,CCCS(=O)(=O)NCC(C)c1ccc(F)c(F)c1 (stereo not drawn),-6.211%
19,CC(c1nc(C2CC2)no1)N1CCN(Cc2ccccc2)CC1 (stereo not drawn),7.857%
20,O=C(Nc1ccc(F)c(Cl)c1)N1CCCN([C@H]2COC[C@@H]2O)CC1,0.3317%
21,CC(C)(CO)CCCNC(=O)NC1(C)Cc2ccccc2C1,128.7%
22,COC(=O)N1CCCC(C(=O)Nc2nc(C)c(SC)s2)C1 (stereo not drawn),-4.415%
23,CC(C)C[C@H](N)C(=O)N1CC2(CCNCC2)c2cc(Cl)ccc21.Cl.Cl,115.3%

row,Compound,Percent Effect
1,COc1ccc(C(O)CNC(=O)Nc2cc(C)nn2C)cc1 (stereo not drawn),-16.1%
2,Nc1nnc(CCNc2ncnc3c2CCN(C(=O)C2CC2)C3)s1,-2.758%
3,O=C(c1ccccc1)N1CCN(CC2CCOc3ccccc3C2)CC1 (stereo not drawn),-9.678%
4,Cc1cnn(CC2CCCCN2c2nn3cc(C)nc3s2)c1 (stereo not drawn),94.21%
5,CCCNC(=O)c1cccc2ncccc12,14.09%
6,CN1CCCN(c2nccc(-c3c[nH]c4ccc(Br)cc34)n2)CC1,88.95%
7,O=C(C1CCOC1)N1CCN(Cc2cccnc2)c2ncccc2C1 (stereo not drawn),79.91%
8,O=C1OCCN1CC(=O)N1C[C@H]2CC[C@@H]1CN(C(=O)c1ccccc1)C2,-14.7%
9,CC(=O)N1CCC2(CC1)C(=O)N(C)c1c(F)cccc12,2.868%
10,O=C(Cn1nc2c(cc1=O)CCCC2)NC(Cc1ccccc1)C(=O)O (stereo not drawn),101%
11,Cn1ncc2c(=O)[nH]c(CN(Cc3cccc(F)c3)C3CC3)nc21,7.175%
12,COCCOCC(=O)NCCCOC1CCCc2ccccc21 (stereo not drawn),-58.49%
13,Cc1nc(NCCSc2nnc(C)s2)c2cccnc2n1,-15.89%
14,Cc1nn(C)c(C)c1CN(C(=O)c1cc(Cl)c[nH]c1=O)C(C)C,-11.33%
15,COc1ccc(CNC(Cn2cncn2)c2ccccc2)cc1O (stereo not drawn),-2.426%
16,O=c1nc(SCc2ccncc2)c2c(n1CCO)CCC2,3.515%
17,O=C(CSCC1CC1)N1CCCC(c2nccn2Cc2cccnc2)C1 (stereo not drawn),-14.92%
18,CC(C)CN1C[C@H]2CCN(C(=O)C3CCCO3)CC[C@H]2S1(=O)=O (stereo partly drawn),-18.66%
19,N#Cc1ccc(CN2C[C@@H]3OCC(=O)N(CC(N)=O)[C@@H]3C2)cc1,-3.646%
20,Cc1cccnc1NC(=O)CSc1ccc2c(c1)OCCO2,-1.464%
21,O=C(c1cc(Cl)ccc1OC1CCN(C2CCCC2)CC1)N1CCCO1,-1.079%
22,CCc1ccsc1C(=O)NC(C#N)CC(C)C (stereo not drawn),102.3%
